Records with an inconclusive call do not appear. Activity calls are given as the source filed them. Unless noted, calls come from the whole dose curve; as a rule, active = well fitted inhibition curve with a large enough effect; inconclusive = small, poorly fitted or top-dose-only effect; inactive = flat fitted curve, though single readings scatter.

In assay [1] the target is Cytochrome P450 1A2 (Homo sapiens) (UniProt P05177). The assay can be described thus: p450-cyp1a2 (AID 410; calls by dose curve; note: potency is the fitted concentration of half-maximal effect;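 for activity change, negative = inhibition: -100% = full effect of reference inhibitor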). In short, it runs like this:
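20nM CYP1A2, 100uM Luciferin-ME (=Km), 100mM KPO4; cpd 10 min RT; +NADPH regen, 60 min RT; stop/detect 20 min; luminescence. Normalized to furafylline 57 uM = full inhibition.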

A short description of assay [2]: NFAT Signaling Pathway (AID 444; active = well fitted curve in either direction with a large enough effect, not every such curve was filed as active;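 note: carbachol stimulus at about its EC50 of 1 µM final; % is set by controls: 0 for no effect and ±100 for the full control effect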). To be noted: Jurkat NFAT-bla M1, carbachol, beta-lactamase ratio, 5 h; at 17.2 µM (top of the series). The essentials: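 Jurkat cells carrying an NFAT-driven β-lactamase reporter and co-transfected muscarinic M1 receptor were treated with compound plus carbachol (1 uM final, an EC50 level) for 5 h at 37 °C. CCF4 loading followed for 1 h at RT; 460/530 nm ratio gave %activity.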

Assay [3] concerns the target Glucocorticoid receptor (Homo sapiens) (UniProt P04150). Kind of assay: GR-GFP Redistribution (AID 450;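 active = compounds whose dose series gives a full or clear partial fitted curve of increased nuclear translocation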; note: potency is the fitted concentration of half-maximal effect). Particulars: U2OS GR-GFP nuclear translocation, laser cytometry, 2 h.
Assay [4] shares this target. Kind of assay: GR-EFC Redistribution (AID 451; calls by dose curve; note: potency is the fitted concentration of half-maximal effect). To be noted: CHO-K1 GR-EFC translocation, beta-gal luminescence, 2 h. In short, it runs like this:
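CHO-K1 cells stably expressing nuclear-localized β-gal enzyme acceptor and GR fused C-terminally to the enzyme donor fragment; ligand-driven nuclear translocation restores β-gal by complementation. Compounds titrated up to 46 uM final, 2 h at 37 °C; luminescence read.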

Assay [5] has as its target Mitogen-activated protein kinase 10 (Mus musculus) (UniProt Q61831). Kind of assay: JNK3 AlphaScreen Assay (AID 530; active = well fitted curve in either direction with a large enough effect, not every such curve was filed as active;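 note: kinase came from lysate of stimulated human HepG2 cells; signal reports phosphorylation of biotinylated GST-cJun 1-79 at Ser73 with 10 µM ATP; % is set by controls: 0 for no effect and ±100 for the full control effect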). In short, it runs like this: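 Biotinylated GST-cJun(1-79) served as substrate for JNK3 in HepG2 lysates stimulated with IL-1beta and TNF-alpha. ATP was 10 uM final, pH 7.6. Ser73 phosphorylation was quantified by AlphaScreen (680 nm excitation).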
A general note: In Alpha technology, singlet oxygen from a donor bead excites a nearby acceptor bead.

Assay [6] can be described thus: qHTS Assay for Lipid Storage Modulators (AID 1519; calls by dose curve). Particulars: Drosophila S3 cells, BODIPY lipid droplet/cell ratio, laser cytometry, cells loaded with oleic acid. In short, it runs like this:
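Cells seeded at 5,000 per well were treated with compounds over a concentration series and loaded with oleic acid (400 uM, as added). Lipid droplet fluorescence (488 nm excitation, 500-530 nm channel) was read by laser-scanning cytometry and normalized to 20 uM Triacsin C.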
(Quantitative high-throughput screening tests each substance at several concentrations.)

For assay [7], the target named is Ubiquitin carboxyl-terminal hydrolase 1 (Homo sapiens) (UniProt O94782). Kind of assay: Inhibitors of USP1/UAF1: Pilot qHTS (AID 504865). Note: nearly all actives have a fitted effect of over 35% in size. Note: potency is the fitted concentration of half-maximal effect. In short, it runs like this:
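USP1/UAF1 complex (1nM) preincubated with compound 15 min at room temperature, then Ub-Rho substrate (150nM final) added. Fluorescence read kinetically at 480/540 nm, 6 reads every 60 seconds. Buffer: 50mM HEPES pH 7.8, 0.5mM EDTA, 0.1 mg/ml BSA, 1mM TCEP, 0.01% Tween-20.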

Assay [8] has as its target Luciferin 4-monooxygenase (Photinus pyralis) (UniProt P08659). Kind of assay: Biochemical firefly luciferase enzyme assay for NPC (AID 624030).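 Note: purified P. pyralis luciferase at 10 nM with luciferin and ATP substrate; 0% = DMSO and -100% = full luciferase inhibition by PTC124 control; nearly all actives have a fitted effect of over 70% in size.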 The essentials:
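Counter-screen for direct inhibition of the luciferase enzyme by approved-drug library compounds, run at 10 nM enzyme in 50 mM Tris acetate (final). Luminescence was read within 5 min of enzyme-buffer addition and normalized to PTC124 versus DMSO (0%).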

Assay [9] in a line: qHTS profiling for inhibitors of Plasmodium falciparum proliferation (AID 504749).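 Note: 0% = DMSO vehicle and full inhibition = artemisinin control; nearly all actives have a fitted effect of over 60% in size.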 To be noted: P. falciparum in erythrocytes, SYBR Green DNA, 72 h, at 12.8 µM (top of the series). In short, it runs like this: (§1)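 Fluorescence of SYBR Green-bound parasite DNA, read at 485/535 nm, served as the growth measure. Infected erythrocytes were cultured with compound 72 h; artemisinin (0.29 uM) and DMSO wells defined the normalization range.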

A further assay relates to 3D7. The description is as above. Particulars: P. falciparum in erythrocytes, SYBR Green DNA, 72 h; series mostly up to 28.7 µM. The essentials:
as §1

Another assay deals with C2A. Described as above. To be noted: P. falciparum in erythrocytes, SYBR Green DNA, 72 h; series mostly up to 28.7 µM. In short, it runs like this: as §1
The next assay has as its system CP211. The assay is described as above. To be noted: P. falciparum in erythrocytes, SYBR Green DNA, 72 h; series mostly up to 28.7 µM. In short, it runs like this: as §1
The subject of a further assay is CP217. Described as above. Particulars: P. falciparum in erythrocytes, SYBR Green DNA, 72 h; series mostly up to 28.7 µM. The essentials:
as §1

The test system of the next assay is CP252. The description is as above. Particulars: P. falciparum in erythrocytes, SYBR Green DNA, 72 h; series mostly up to 12.8 µM. The essentials: as §1
The test system of a further assay is CP286. The description is as above. To be noted: P. falciparum in erythrocytes, SYBR Green DNA, 72 h; series mostly up to 28.7 µM. The essentials: as §1
For the next assay, the system named is ECU. The assay is described as above. Particulars: P. falciparum in erythrocytes, SYBR Green DNA, 72 h; series mostly up to 28.7 µM. In short, it runs like this: as §1
Assay [10] is described as follows: AP1 Signaling Pathway (AID 357; active = well fitted curve in either direction with a large enough effect, not every such curve was filed as active;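 note: ME-180 reporter cells stimulated with EGF at its EC50 level; % is set by controls: 0 for no effect and ±100 for the full control effect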). The essentials: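 Modulation of EGF-driven AP-1 transcription was assessed with a beta-lactamase reporter in ME-180 cells. Compound and EC50 EGF were co-incubated 5 hours at 37 °C before 2.5-hour CCF4 loading at room temperature and dual-emission reading.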
Assay [11] is described as follows: Stat Signaling Pathway (AID 446; active = well fitted curve in either direction with a large enough effect, not every such curve was filed as active;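 note: ME-180 cervical cancer cells given 40 pM IL-6 alongside compound; SIE-controlled beta-lactamase reporter measured as 460/530 nm FRET emission ratio; % is set by controls: 0 for no effect and ±100 for the full control effect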). The essentials:
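Compound effects on IL-6-induced STAT reporter activity were measured in ME-180 cells. After overnight culture, cells were co-treated with 40 pM IL-6 for 5 hrs before beta-lactamase substrate loading at room temperature.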

The target in assay [12] is 3',5'-cyclic-AMP phosphodiesterase 4B (Homo sapiens) (UniProt Q07343). Kind of assay: qHTS Assay for Inhibitors of PDE-IV (AID 607; active = well fitted activation curve with a large enough effect in the main read-out, with a control signal flat, not every such curve was filed as active; note: % of control where 0% means no effect). In short, it runs like this: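 ACTOne HEK293 cells carry a modified cAMP-gated CNG channel and express endogenous PDE4; plated 1000 cells/well, compounds up to 22.9 uM final. Membrane-potential dye fluorescence (ex 535/em 590) was read; parental cells received 10 uM forskolin + 100 uM RO 20-1724.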
Chain of 3',5'-cyclic-AMP phosphodiesterase 4B (Homo sapiens) (Q07343 whole entry, looked up): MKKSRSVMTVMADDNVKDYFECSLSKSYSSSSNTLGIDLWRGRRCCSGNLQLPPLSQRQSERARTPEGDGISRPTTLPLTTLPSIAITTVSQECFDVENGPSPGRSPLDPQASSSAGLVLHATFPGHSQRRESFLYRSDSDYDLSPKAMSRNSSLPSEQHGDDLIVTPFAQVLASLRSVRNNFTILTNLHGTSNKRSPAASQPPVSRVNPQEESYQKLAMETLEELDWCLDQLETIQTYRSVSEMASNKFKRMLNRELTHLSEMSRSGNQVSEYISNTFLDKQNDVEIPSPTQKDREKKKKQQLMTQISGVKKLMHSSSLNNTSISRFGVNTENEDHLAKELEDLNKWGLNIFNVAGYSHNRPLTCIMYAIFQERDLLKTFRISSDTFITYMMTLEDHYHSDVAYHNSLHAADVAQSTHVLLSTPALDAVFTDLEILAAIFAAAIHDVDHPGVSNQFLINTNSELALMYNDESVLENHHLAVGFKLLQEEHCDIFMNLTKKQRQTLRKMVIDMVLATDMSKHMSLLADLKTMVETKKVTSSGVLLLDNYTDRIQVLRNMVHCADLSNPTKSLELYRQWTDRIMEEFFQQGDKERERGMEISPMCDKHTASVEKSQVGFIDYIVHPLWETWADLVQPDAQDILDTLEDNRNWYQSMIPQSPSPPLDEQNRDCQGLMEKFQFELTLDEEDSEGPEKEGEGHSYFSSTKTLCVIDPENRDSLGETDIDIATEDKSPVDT

The subject of another assay is CP262. The assay can be described thus: qHTS profiling for inhibitors of Plasmodium falciparum proliferation (AID 504749).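 Note: 0% = DMSO vehicle and full inhibition = artemisinin control; nearly all actives have a fitted effect of over 60% in size.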 To be noted: P. falciparum in erythrocytes, SYBR Green DNA, 72 h; series mostly up to 28.7 µM. In short, it runs like this:
as §1

[13] abbreviates: measured here: cell count channel max response.
The mark [14] stands for this setting: measured here: lipid channel max response.

Chain of Glucocorticoid receptor (Homo sapiens) (P04150 whole entry, looked up): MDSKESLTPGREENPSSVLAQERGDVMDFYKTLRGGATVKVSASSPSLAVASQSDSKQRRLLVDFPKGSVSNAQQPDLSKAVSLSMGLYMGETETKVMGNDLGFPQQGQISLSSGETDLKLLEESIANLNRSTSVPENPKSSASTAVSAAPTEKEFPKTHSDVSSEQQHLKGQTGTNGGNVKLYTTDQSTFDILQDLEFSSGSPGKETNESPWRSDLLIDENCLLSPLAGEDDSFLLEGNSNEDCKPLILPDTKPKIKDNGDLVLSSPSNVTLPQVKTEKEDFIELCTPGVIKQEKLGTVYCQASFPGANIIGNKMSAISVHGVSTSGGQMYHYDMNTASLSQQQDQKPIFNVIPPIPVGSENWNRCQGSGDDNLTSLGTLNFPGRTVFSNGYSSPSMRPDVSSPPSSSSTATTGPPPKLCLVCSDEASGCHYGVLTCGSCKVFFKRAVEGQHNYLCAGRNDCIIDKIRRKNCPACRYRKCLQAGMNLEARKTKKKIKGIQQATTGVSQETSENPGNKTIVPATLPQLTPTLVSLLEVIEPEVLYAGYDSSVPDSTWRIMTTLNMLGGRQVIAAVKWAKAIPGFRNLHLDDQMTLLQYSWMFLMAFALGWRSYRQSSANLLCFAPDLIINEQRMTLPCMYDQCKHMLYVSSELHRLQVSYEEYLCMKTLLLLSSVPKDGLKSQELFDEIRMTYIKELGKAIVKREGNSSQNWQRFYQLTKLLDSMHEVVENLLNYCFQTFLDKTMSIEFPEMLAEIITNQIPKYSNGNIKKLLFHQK
Chain of Cytochrome P450 1A2 (Homo sapiens) (P05177 whole entry, looked up): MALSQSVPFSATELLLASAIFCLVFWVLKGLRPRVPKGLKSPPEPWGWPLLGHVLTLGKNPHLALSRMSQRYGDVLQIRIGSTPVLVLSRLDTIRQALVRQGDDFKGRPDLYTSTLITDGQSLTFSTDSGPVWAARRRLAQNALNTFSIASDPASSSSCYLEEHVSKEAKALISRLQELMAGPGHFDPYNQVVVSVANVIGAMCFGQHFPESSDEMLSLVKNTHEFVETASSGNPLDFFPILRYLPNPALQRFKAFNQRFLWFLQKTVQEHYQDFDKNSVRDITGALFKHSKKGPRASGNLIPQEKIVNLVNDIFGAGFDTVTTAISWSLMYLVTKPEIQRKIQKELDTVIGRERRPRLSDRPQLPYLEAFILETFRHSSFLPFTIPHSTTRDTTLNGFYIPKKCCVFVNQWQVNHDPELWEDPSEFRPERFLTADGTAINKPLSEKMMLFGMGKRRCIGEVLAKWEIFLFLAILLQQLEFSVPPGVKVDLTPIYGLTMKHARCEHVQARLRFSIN
Chain of Ubiquitin carboxyl-terminal hydrolase 1 (Homo sapiens) (O94782 whole entry, looked up): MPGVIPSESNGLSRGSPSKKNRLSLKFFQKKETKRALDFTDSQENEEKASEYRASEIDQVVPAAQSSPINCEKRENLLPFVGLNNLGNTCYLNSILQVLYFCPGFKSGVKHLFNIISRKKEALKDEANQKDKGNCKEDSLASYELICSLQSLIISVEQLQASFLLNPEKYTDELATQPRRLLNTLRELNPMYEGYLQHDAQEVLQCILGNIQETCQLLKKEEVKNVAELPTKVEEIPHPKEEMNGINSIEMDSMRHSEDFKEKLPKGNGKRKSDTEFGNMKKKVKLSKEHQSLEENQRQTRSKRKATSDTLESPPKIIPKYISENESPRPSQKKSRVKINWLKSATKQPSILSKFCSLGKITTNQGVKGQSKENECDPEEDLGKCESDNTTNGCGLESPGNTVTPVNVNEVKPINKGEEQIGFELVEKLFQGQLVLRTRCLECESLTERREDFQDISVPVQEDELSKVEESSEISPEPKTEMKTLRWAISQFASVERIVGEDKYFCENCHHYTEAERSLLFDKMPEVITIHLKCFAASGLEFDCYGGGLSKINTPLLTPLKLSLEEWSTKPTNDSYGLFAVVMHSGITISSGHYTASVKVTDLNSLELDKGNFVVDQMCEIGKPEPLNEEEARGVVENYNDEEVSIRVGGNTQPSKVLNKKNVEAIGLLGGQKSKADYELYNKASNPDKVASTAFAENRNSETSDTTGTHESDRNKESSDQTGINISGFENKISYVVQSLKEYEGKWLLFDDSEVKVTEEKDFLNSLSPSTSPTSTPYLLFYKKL
Chain of Luciferin 4-monooxygenase (Photinus pyralis) (P08659 whole entry, looked up): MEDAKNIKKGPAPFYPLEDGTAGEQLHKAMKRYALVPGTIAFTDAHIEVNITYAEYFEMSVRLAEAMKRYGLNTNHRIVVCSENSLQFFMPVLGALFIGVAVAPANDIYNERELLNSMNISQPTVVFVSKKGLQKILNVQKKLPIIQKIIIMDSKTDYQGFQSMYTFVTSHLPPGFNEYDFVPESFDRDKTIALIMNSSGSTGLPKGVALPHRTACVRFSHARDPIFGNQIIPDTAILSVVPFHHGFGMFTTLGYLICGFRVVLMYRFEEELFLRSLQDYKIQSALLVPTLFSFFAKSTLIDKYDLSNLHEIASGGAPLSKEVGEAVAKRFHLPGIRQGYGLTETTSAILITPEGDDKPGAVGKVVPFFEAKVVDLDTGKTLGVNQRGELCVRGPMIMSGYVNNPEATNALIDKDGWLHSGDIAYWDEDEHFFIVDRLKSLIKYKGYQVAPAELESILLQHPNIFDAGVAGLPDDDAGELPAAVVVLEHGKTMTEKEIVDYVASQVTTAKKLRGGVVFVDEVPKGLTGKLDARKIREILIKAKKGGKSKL

As to `C[C@@H]1O[C@H](O[C@@H]2C=C3CC[C@H]4[C@@H](CC[C@]5(C)[C@@H](c6ccc(=O)oc6)CC[C@]45O)[C@@]3(C)CC2)[C@@H](O)[C@H](O)[C@@H]1O`, the Potency entry (in assay [1]; in [7]; in assay [8]; with 3D7; with C2A; with CP211) was “inactive” throughout. In addition, the Potency entry with CP217, with CP252, with CP286 and with ECU was “inactive” in each case. Moreover, the activity change, negative = inhibition was -39.6% (active) in assay [2] and -8.45% (inactive) in assay [6] (at 25.7 µM (top of the series)). Moreover, the Potency in assay [3] and in [4] was > 20.6 µM (inactive) in each case. The call in assay [5] was inactive. For the same molecule, the max response was -11.6% in [6] (setting [13]) and -25.4% in assay [6] (setting [14]). Besides, the results for the activity, negative = inhibition in [9] (parasite line A) and in [9] (parasite line B) were -2.59% (inactive) and -11.4% (inactive), respectively.

In the case of `CCN(CC)C(=O)N[C@H]1C=C2c3cccc4[nH]cc(c34)C[C@@H]2N(C)C1`, the call in assay [10], in [11] and in [5] was inactive. Further, the results for the Potency in assay [3], in [4] and in assay [7] were > 20.6 µM (inactive), > 20.6 µM (inactive) and 35.5 µM (active), respectively. In addition, the Potency result in assay [12] was “inactive”. For the same molecule, the activity change, negative = inhibition in assay [6] (at 25.7 µM (top of the series)) was -1.39% (inactive). Further, the max response in assay [6] (setting [13]) was -15.1%; in [6] (setting [14]), -15.7%.

With `C[N+]1(C)CCO[C@](O)(c2ccc(-c3ccc([C@]4(O)C[N+](C)(C)CCO4)cc3)cc2)C1`, the Potency result in assay [1] and in assay [12] was “inactive” each time. Besides, the activity change, negative = inhibition was -13.9% (inactive) in assay [2] and -0.651% (inactive) in assay [6] (at 25.7 µM (top of the series)). Moreover, the molecule was classed as inactive in assay [11] and in [5]. Besides, the Potency in [4] was > 20.6 µM (inactive). Further, the max response was 6.3% in [6] (setting [13]) and 5.83% in assay [6] (setting [14]).

Regarding `CC[C@]1(c2cccc(O)c2)CCCCN(C)C1`, the call in assay [10] and in assay [5] was inactive. For the same molecule, the Potency in assay [3] and in assay [4] was > 20.6 µM (inactive) each time. Moreover, the Potency entry (in assay [12]; in assay [7]; in [8]; in the assay with 3D7; in the assay with C2A; in the assay on CP217) was “inactive” in each case. Besides, the Potency result in the assay on CP252, in the assay on CP262, in the assay with CP286 and in the assay with ECU was “inactive” in each case. In addition, the activity change, negative = inhibition in [6] (at 25.7 µM (top of the series)) was -0.585% (inactive). In addition, the max response is -13.2% in assay [6] (setting [13]) and -11.2% in assay [6] (setting [14]). In assay [9] (parasite line A), the activity, negative = inhibition was -7.81% (inactive).

Turning to `C#C[C@@]1(O)CC[C@@H]2[C@@H]3CCC4=CC(=O)CC[C@@]4(C)[C@H]3CC[C@]21C`, the call in [10] and in assay [5] was inactive. Further, the Potency in assay [4] is > 20.6 µM (inactive). The Potency entry in assay [12] was “inactive”. For the same molecule, the activity change, negative = inhibition in [6] (at 25.7 µM (top of the series)) is -1.74% (inactive). The values for the max response in assay [6] (setting [13]) and in assay [6] (setting [14]) were -8.16% and -11.2%, respectively.

As to `c1cncc([C@H]2CCCCN2)c1`, the Potency in assay [1] was 0.1 µM (active); in [3] it was > 46 µM (inactive); in [4], > 46 µM (inactive). Further, in assay [5], the outcome was inactive. Besides, in assay [12], the Potency result was “inactive”. The activity change, negative = inhibition in assay [6] (at 57.5 µM (top of the series)) is 0.698% (inactive). In addition, the max response in [6] (setting [13]) was found to be 18.4%; in [6] (setting [14]), 19.6%.

Turning to `C=C1[C@@H]2CC[C@H]3[C@@]4(C)C[C@@H](O[C@@H]5O[C@H](CO)[C@H](OS(=O)(=O)O)[C@@H](OS(=O)(=O)O)[C@@H]5OC(=O)CC(C)C)C[C@@H](C(=O)O)[C@H]4CC[C@@]3(C2)[C@H]1O`, the outcome in assay [10], in [11] and in assay [5] was inactive. Further, the Potency in assay [4] is > 20.6 µM (inactive). Further, the Potency result in [12] and in assay [7] was “inactive” throughout. In addition, in assay [6] (at 25.7 µM (top of the series)), the activity change, negative = inhibition is -6.46% (inactive). Also, the max response was -23.7% in assay [6] (setting [13]) and -28.9% in [6] (setting [14]).

Values taken from PubChem BioAssay (NCATS).
